From PubChem BioAssay (NCI)
The panel holds about 79,000 compounds, 15% with a hit somewhere; the sample as a whole holds those more often. Unmarked numbers belong to inactive results. Calls of active or inactive are those of the source. No stated cut-off is given here; in the data, active means growth inhibition above about 70%; inactive means the rest.

Tests used:
[1] = NCI Yeast Anticancer Drug Screen. Data for the rad52 strain (AID 147);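 further: 0% = growth of vehicle-treated control cultures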; conditions: S. cerevisiae rad52 mutant growth inhibition, active compounds read high
Summary of the method: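 DNA repair-defective yeast; compound exposure; growth scored against vehicle controls.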

[2] = NCI Yeast Anticancer Drug Screen. Data for the wt1 strain (AID 149);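 further: 0% = growth of vehicle-treated wt1 cultures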; conditions: S. cerevisiae wt1 strain (SPY 50644) growth inhibition, active compounds read high
Summary of the method: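 Growth inhibition read against vehicle controls after compound exposure of the wt1 yeast strain.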

[3] = NCI Yeast Anticancer Drug Screen. Data for the rad50EPP+ strain (AID 151);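 further: 0% = growth of vehicle-treated control cultures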; conditions: S. cerevisiae rad50 mutant strain, active compounds read high
Summary of the method: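 rad50EPP+ yeast treated with test compounds. Readout: growth vs vehicle control.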

[4] = NCI Yeast Anticancer Drug Screen. Data for the mgt1 strain (AID 153); conditions: S. cerevisiae mgt1 mutant growth inhibition, active compounds read high
Summary of the method: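 Growth inhibition relative to vehicle controls was scored for the mgt1 yeast strain after compound exposure.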

[5] = NCI Yeast Anticancer Drug Screen. Data for the rad50 strain (AID 155);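 further: 0% = growth of vehicle-only cultures of the same strain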; conditions: S. cerevisiae rad50 strain growth inhibition, active compounds read high
Summary of the method: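 Readout: growth inhibition relative to vehicle-treated cultures. Compound exposure was carried out in a genetically defined yeast strain deficient in DNA damage repair.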

[6] = NCI Yeast Anticancer Drug Screen. Data for the mec2-1 strain (AID 157); conditions: S. cerevisiae mec2-1 strain, active compounds read high
Summary of the method: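 Growth inhibition is read against vehicle-treated controls after compound exposure of the mec2-1 yeast strain, which is defective in DNA damage repair or cell cycle control.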

[7] = NCI Yeast Anticancer Drug Screen. Data for the rad14 strain (AID 159);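 further: 0% = growth of vehicle-treated control cultures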; conditions: S. cerevisiae rad14 strain growth inhibition, active compounds read high
Summary of the method: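 Growth inhibition vs vehicle controls; genetically altered yeast strain (DNA damage repair defect) treated with test compounds.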

[8] = NCI Yeast Anticancer Drug Screen. Data for the sgs1 mgt1 strain (AID 161);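 further: 0% = growth of cultures given vehicle only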; conditions: S. cerevisiae sgs1 mgt1 strain, active compounds read high
Summary of the method: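 Growth of a repair-deficient yeast mutant was monitored after compound treatment and expressed as inhibition relative to vehicle-treated cultures.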

[9] = NCI Yeast Anticancer Drug Screen. Data for the CLN2oe strain (AID 163);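 further: 0% = growth of vehicle-only control cultures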; conditions: S. cerevisiae CLN2oe strain, active compounds read high
Summary of the method: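 Compound-treated yeast; growth vs vehicle ctrl = % inhibition. Genetically altered strain (cell-cycle control).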

[10] = NCI Yeast Anticancer Drug Screen. Data for the cln2 rad14 strain (AID 165);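 further: 0% = growth equal to vehicle treated cultures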; conditions: S. cerevisiae cln2 rad14 strain, active compounds read high
Summary of the method: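 Growth inhibition, relative to vehicle-treated controls, is the read-out. The test organism is a yeast strain with defined genetic alterations, cln2 rad14.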

[11] = NCI Yeast Anticancer Drug Screen. Data for the bub3 strain (AID 167); conditions: S. cerevisiae bub3 mutant strain, active compounds read high
Summary of the method: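 Readout: yeast growth inhibition, expressed relative to vehicle-only wells. The test organism is a mutant strain from a panel with lesions in DNA repair or checkpoint genes.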

[12] = NCI Yeast Anticancer Drug Screen. Data for the wt2 strain (AID 169);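 further: 0% = growth of vehicle-treated yeast cultures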; conditions: S. cerevisiae wt2 strain growth inhibition, active compounds read high
Summary of the method: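 Compound exposure of yeast; growth compared with vehicle controls; inhibition reported.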

[13] = NCI Yeast Anticancer Drug Screen. Data for the mlh1 strain (AID 171);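 further: 0% = growth of vehicle-treated control cultures of the same strain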; conditions: S. cerevisiae mlh1 strain growth inhibition, active compounds read high
Summary of the method: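 Compounds are applied to a genetically altered yeast strain, and its growth is compared with that of vehicle-treated cultures to give percent inhibition.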

[14] = NCI Yeast Anticancer Drug Screen. Data for the sgs1 strain (AID 173);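 further: 0% = growth of vehicle-only control cultures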; conditions: S. cerevisiae sgs1 mutant, active compounds read high
Summary of the method: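 Compounds applied to genetically altered yeast; growth compared with vehicle-treated cultures to give % inhibition.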

[15] = NCI Yeast Anticancer Drug Screen. Data for the mlh1 rad18 strain (AID 175); conditions: S. cerevisiae mlh1 rad18 strain growth inhibition, active compounds read high
Summary of the method: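 Cells of a genetically altered yeast strain, deficient in DNA damage repair, were treated with compound. Their growth was then compared with that of vehicle-treated cultures to give inhibition.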

[16] = NCI Yeast Anticancer Drug Screen. Data for the rad18 strain (AID 177); conditions: S. cerevisiae rad18 mutant growth inhibition, active compounds read high
Summary of the method: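 Compounds are applied to a repair-deficient yeast strain, and growth is compared with that of vehicle-treated cultures to give percent inhibition.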

[17] = at 5.0 µM (retest, dose inferred, filed as 0.5)
[18] = at 50.0 µM (retest, dose inferred, filed as 5.0)

## CC12CCC(CC(=O)/C1=C(/Br)I)C2(C)C (stereo not drawn)
[1]; at 1.2 µM
  growth inhibition: 2%
[1]; at 3.7 µM
  growth inhibition: 3%
[1]; at 11.0 µM
  growth inhibition: 5%
[1]; at 33.0 µM
  growth inhibition: 13%
[1]; at 100.0 µM
  growth inhibition: 3%
[2]; at 1.2 µM
  growth inhibition: -3%
[2]; at 3.7 µM
  growth inhibition: -2%
[2]; at 11.0 µM
  growth inhibition: -1%
[2]; at 33.0 µM
  growth inhibition: -6%
[2]; at 100.0 µM
  growth inhibition: -1%
[3]; at 1.2 µM
  growth inhibition: 1%
[3]; at 3.7 µM
  growth inhibition: 5%
[3]; at 11.0 µM
  growth inhibition: 7%
[3]; at 33.0 µM
  growth inhibition: 12%
[3]; at 100.0 µM
  growth inhibition: 3%
[4]; at 1.2 µM
  growth inhibition: -1%
[4]; at 3.7 µM
  growth inhibition: -2%
[4]; at 11.0 µM
  growth inhibition: 6%
[4]; at 33.0 µM
  growth inhibition: -13%
[4]; at 100.0 µM
  growth inhibition: 0%
[5]; at 1.2 µM
  growth inhibition: 1%
[5]; at 3.7 µM
  growth inhibition: -3%
[5]; [17]
  growth inhibition: 1%
[5]; at 11.0 µM
  growth inhibition: -18%
[5]; at 33.0 µM
  growth inhibition: 14%
[5]; [18]
  growth inhibition: 80% (active)
[5]; at 50.0 µM
  growth inhibition: 81% (active)
[5]; at 100.0 µM
  growth inhibition: 5%
[6]; at 1.2 µM
  growth inhibition: 0%
[6]; at 3.7 µM
  growth inhibition: -2%
[6]; [17]
  growth inhibition: -19%
[6]; at 11.0 µM
  growth inhibition: -5%
[6]; at 33.0 µM
  growth inhibition: 5%
[6]; [18]
  growth inhibition: 95% (active)
[6]; at 50.0 µM
  growth inhibition: 90.4% (active)
[6]; at 100.0 µM
  growth inhibition: -3%
[7]; at 1.2 µM
  growth inhibition: 1%
[7]; at 3.7 µM
  growth inhibition: 1%
[7]; at 11.0 µM
  growth inhibition: 2%
[7]; at 33.0 µM
  growth inhibition: 3%
[7]; at 100.0 µM
  growth inhibition: 2%
[8]; [17]
  growth inhibition: -9%
[8]; [18]
  growth inhibition: 93% (active)
[8]; at 50.0 µM
  growth inhibition: 84.3% (active)
[9]; at 1.2 µM
  growth inhibition: -1%
[9]; at 3.7 µM
  growth inhibition: 4%
[9]; at 11.0 µM
  growth inhibition: 2%
[9]; at 33.0 µM
  growth inhibition: 0%
[9]; at 100.0 µM
  growth inhibition: 6%
[10]; [17]
  growth inhibition: 40%
[10]; [18]
  growth inhibition: 68%
[10]; at 50.0 µM
  growth inhibition: 63%
[11]; at 1.2 µM
  growth inhibition: 5%
[11]; at 3.7 µM
  growth inhibition: 11%
[11]; [17]
  growth inhibition: -11%
[11]; at 11.0 µM
  growth inhibition: 18%
[11]; at 33.0 µM
  growth inhibition: 24%
[11]; [18]
  growth inhibition: 94% (active)
[11]; at 50.0 µM
  growth inhibition: 78.3% (active)
[11]; at 100.0 µM
  growth inhibition: 10%
[12]; at 1.2 µM
  growth inhibition: -2%
[12]; at 3.7 µM
  growth inhibition: -1%
[12]; at 11.0 µM
  growth inhibition: 1%
[12]; at 33.0 µM
  growth inhibition: 3%
[12]; at 100.0 µM
  growth inhibition: 0%
[13]; at 1.2 µM
  growth inhibition: 2%
[13]; at 3.7 µM
  growth inhibition: -3%
[13]; at 11.0 µM
  growth inhibition: 3%
[13]; at 33.0 µM
  growth inhibition: 3%
[13]; at 100.0 µM
  growth inhibition: -1%
[14]; at 1.2 µM
  growth inhibition: -2%
[14]; at 3.7 µM
  growth inhibition: -1%
[14]; at 11.0 µM
  growth inhibition: 1%
[14]; at 33.0 µM
  growth inhibition: 21%
[14]; at 100.0 µM
  growth inhibition: 1%
[15]; [17]
  growth inhibition: -18%
[15]; [18]
  growth inhibition: 96% (active)
[15]; at 50.0 µM
  growth inhibition: 83.2% (active)
[16]; at 1.2 µM
  growth inhibition: 3%
[16]; at 3.7 µM
  growth inhibition: 10%
[16]; at 11.0 µM
  growth inhibition: 31%
[16]; at 33.0 µM
  growth inhibition: 39%
[16]; at 100.0 µM
  growth inhibition: -1%
